A selection: hits, their analogues and other compounds. The true share with any hit is near 32%.
CYP2C19 inh: blockers of cytochrome P450 2C19 activity – biochemical, luminescence, ADME assay, primary screen. P33261. CYP2C19 Supersomes, luciferin-H EGE luminescence, 30 min. inhibition, % at 5 µM. 21% of 96,000 active;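 active = CYP2C19 inhibition above a set limit at 5 µM in the primary screen, cut at about 50% in these data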;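 also: plate controls were negative control wells for no effect and 2.5 mM tranylcypromine positive control for full effect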
Target sequence (P33261 whole entry, looked up): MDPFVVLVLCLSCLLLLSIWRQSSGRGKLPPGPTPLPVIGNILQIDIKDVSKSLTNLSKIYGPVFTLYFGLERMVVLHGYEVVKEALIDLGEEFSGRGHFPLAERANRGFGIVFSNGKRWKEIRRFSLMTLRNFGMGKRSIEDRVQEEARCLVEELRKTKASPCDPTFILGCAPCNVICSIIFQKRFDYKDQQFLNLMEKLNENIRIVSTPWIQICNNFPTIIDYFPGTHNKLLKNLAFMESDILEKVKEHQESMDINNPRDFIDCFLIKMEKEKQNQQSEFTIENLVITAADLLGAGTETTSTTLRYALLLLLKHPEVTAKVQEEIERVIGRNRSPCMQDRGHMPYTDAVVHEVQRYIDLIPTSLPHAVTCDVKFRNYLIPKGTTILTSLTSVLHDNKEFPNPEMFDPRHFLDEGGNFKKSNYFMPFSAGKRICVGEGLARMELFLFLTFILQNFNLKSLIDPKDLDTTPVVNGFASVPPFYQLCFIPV
CYP2C9 activ: human CYP2C9 activators, primary screen, biochemical, luminescence. Cytochrome P450 2C9 (Homo sapiens), P11712. recombinant CYP2C9, luciferin-H conversion; stronger effect = higher value; factor 1 = untreated enzyme, 0 = blocked. activation factor at 5 µM. 1.4% of 96,000 active. AID 1024, 2008;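 active = activation factor of 2 or more for CYP2C9 at a 5 µM dose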;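 also: 0 = sulfaphenazole-blocked wells and 1 = vehicle-only wells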
PostGolgi yeast: phenotypic screen on post-Golgi transport, primary screen | post-Golgi transport phenotypic cell assay | inhibition, % at 10 µM | 0.9% of 98,000 active;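 also: yeast cells grown in 1536-well plates; yeast grown about 18 h at 30C before absorbance read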
CYP2C19 activ: human CYP2C19 activators, primary screen, biochemical, luminescence. Cytochrome P450 2C19 (Homo sapiens), P33261. recombinant CYP2C19, luciferin-H EGE luminescence; stronger effect = higher value; 0 = fully inhibited enzyme, 1 = untreated enzyme. activation factor at 5 µM. 96,000 tested, under 10 active;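 active = activation factor of at least 2 at 5 µM in the primary screen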;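 also: 0 = wells with 2.5 mM tranylcypromine and 1 = vehicle-only wells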
CYP2C9 inhib: blockers of cytochrome P450 2C9 activity – biochemical, luminescence, ADME assay, primary screen. CYP2C9 Supersomes, luciferin-H conversion. inhibition, % at 5 µM. 20% of 96,000 active;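 active = blocking of liver enzyme CYP2C9 beyond about 50% at 5 µM, limit read from the data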
PostGolgi ctrl: growth inhibition of yeast control strain, primary screen, counter-screen for post-Golgi transport modulator project; efflux-deficient yeast background strain, growth absorbance A615, 16 h; inhibition, % at 10 µM; 5% of 98,000 active; AID 738, 2007
Active calls of the source: *; x = not tested or not shown. Rule as the data show it, unless noted: active = inhibition above about 30%; inactive = the rest.

SMILES	CYP2C19 inh	CYP2C9 activ	PostGolgi yeast	CYP2C19 activ	CYP2C9 inhib	PostGolgi ctrl
CC(C)(C)OC(=O)N1CCC(c2cc(=O)n3[nH]c(-c4ccc(Cl)cc4)cc3n2)CC1	-9	1.2	6	1.1	-20	5
Cc1cnc(C(=O)OCC(=O)NC23CC4CC(CC(C4)C2)C3)cn1	4	0.7	-1	1	31	16
COc1ccccc1N/C(=N/S(=O)(=O)c1ccc(Cl)cc1)c1ccccc1	73*	0.5	-10	0.3	46	7
CCCn1nnnc1SCC(=O)c1ccc2c(c1)OCCO2	65*	0.6	-2	0.4	37	-4
COc1ccc(-n2c(=O)[nH]cc(C(=O)N3CCCc4ccccc43)c2=O)cc1	16	0.7	19	0.8	27	2
Cc1nn(C)c(C)c1S(=O)(=O)N(CC(=O)N1CCc2ccccc21)c1ccc(C(C)C)cc1	59*	0.3	-15	0.4	74*	18
CC(C)(C)c1ccc(NC(=O)COc2ccc(-n3ccnc3)cc2)cc1	99*	0	73*	0	99*	58*
O=C1CC(C(=O)O)S/C(=N\NC(=O)c2ccccc2)N1 (centres undefined)	2	1	-3	1	3	6
COCCN(Cc1cc2ccccc2[nH]c1=O)C(=O)c1ccccc1OC	7	1.2	-9	0.9	-18	-9
CCOc1ccccc1OCC(=O)O	-20	1.2	-3	1.2	-19	-1
CCOC(=O)c1c(-c2cccs2)csc1NC(=O)CNCCN1CCOCC1	28	0.3	3	0.7	68*	6
CS(=O)(=O)N(CCc1ccccc1)CC(N)=O	6	1	-4	0.9	3	7
CCC(C)NC(=O)CSc1nc2ccc(N3CCOCC3)cc2c(=O)n1CCc1ccccc1 (centres undefined)	1	0.9	1	1	5	20
CCC(=O)NC1(C(F)(F)F)C(=O)Nc2c1c(=O)n(C)c(=O)n2C (centres undefined)	72*	0.4	18	0.3	58*	2
COC(=O)c1c(NC(=O)c2nc3nc(C)cc(C(F)F)n3n2)sc2c1CCC2	8	1.2	10	0.9	-22	34*
O=C(c1ccc2c3c(cccc13)CC2)N1CCOCC1	34	2.1*	-6	0.7	-112	-3
CC1CN(c2nnnn2-c2ccccc2)CC(C)O1 (centres undefined)	74*	1	4	0.3	-2	-2
COc1ccc(-c2cn3c(C)c(C(=O)Nc4cccc(NC(C)=O)c4)sc3n2)cc1	59*	1.1	-7	0.4	-8	1
COc1cc(NC(=O)c2ccc(Cl)cc2)c(OC)cc1Cl	9	1.1	24	0.9	-13	0
COC(=O)c1c(NC(=O)c2ccco2)sc2c1CCC2	23	0.6	-4	0.8	40	26
CC(NC(=O)CN1C(=O)NC(Cc2ccccc2)(Cc2ccccc2)C1=O)C12CC3CC(CC(C3)C1)C2 (centres undefined)	21	0.9	-7	0.8	8	10
O=S(=O)(NCc1ccccc1)c1cccs1	51*	0.9	-9	0.5	7	10
FC(F)(F)COc1nc(OCC(F)(F)F)nc(N2CCN(c3ccccc3)CC2)n1	2	0.7	-8	1	30	-6
CCC1CCCCN1Cc1nc2c(c(=O)n(C)c(=O)n2C)n1Cc1ccccc1 (centres undefined)	x	x	7	x	x	x
CCCn1nnnc1-c1cccc(Cl)c1	39	0.9	10	0.6	10	-1
SMILES	CYP2C19 inh	CYP2C9 activ	PostGolgi yeast	CYP2C19 activ	CYP2C9 inhib	PostGolgi ctrl
Cc1ccccc1NC(=S)C1=C(O)c2sccc2N(C)S1(=O)=O	2	0.3	1	1	72*	4
CC1CCN(C(=O)c2scc3c2OCCO3)CC1	16	0.9	-5	0.8	8	10
COc1ccc(-c2n[nH]c(C)c2-c2ccc(Cl)cc2)c(O)c1OC	-10	1.2	0	1.1	-22	51*
Cc1ccc2c(C)nc(Nc3nc(CSc4nnnn4-c4ccccc4)cc(=O)[nH]3)nc2c1	60*	0.1	7	0.4	88*	10
Cc1ccc(S(=O)(=O)N2CCN(S(=O)(=O)N(C)C)CC2)c(C)c1	34	0.9	13	0.7	7	7
O=C(c1nc(-c2ccccc2)n(-c2ccccc2)n1)N1CCCCCC1	-7	1	1	1.1	0	9
COc1ccc(C(=O)CSc2nnnn2Cc2ccccc2)cc1	60*	0.6	-5	0.4	37	18
Cc1ccc(NC(=O)CCC(=O)OC(C(=O)c2ccc(C)c(C)c2)c2ccccc2)c(C)c1 (centres undefined)	24	0.9	2	0.8	14	3
COc1ccccc1CNC(=O)C1CCCN(S(=O)(=O)c2c(C)[nH]c(=O)[nH]c2=O)C1 (centres undefined)	-8	0.9	4	1.1	8	0
COc1ccc(-c2noc(-c3ccccc3-c3ccccc3)n2)cc1OC	36	0.3	-6	0.6	67*	12
COc1cc(C(=O)N2CCN(c3cc(Cl)ccc3Cl)CC2)cc(OC)c1OC	-12	0.4	5	1.1	62*	16
Cc1ccc(Cl)cc1NC(=O)c1cccc(OC(F)F)c1	55*	0.7	-8	0.4	31	27
NC(=O)c1cccc(S(=O)(=O)N2CC(c3ccccc3)CC2=O)c1 (centres undefined)	56*	2.2*	21	0.4	-116	-6
Cc1ccc(NS(=O)(=O)c2ccc(NC(=O)CSc3ccc(Cl)cc3)cc2)c(C)c1	-7	1	-2	1.1	0	6
Cc1cccc(N=C2Sc3nc4c(C)c(C)ccc4cc3CN2CCN2CCOCC2)c1	16	0.5	46*	0.8	47	97*
CN(C)c1ccnc(NCc2ccccc2)c1C#N	67*	0.6	x	0.3	39	x
O=c1c2ccccc2nc(SCc2cc(=O)n3ccsc3n2)n1CCCO	25	0.6	-6	0.8	38	-7
COc1ccccc1Nc1nc(-c2sc(NC(=O)C(C)(C)C)nc2C)cs1	12	0.6	-5	0.9	40	3
COc1ccc([N+](=O)[O-])cc1/C=N/NC(=O)/C(=C\c1cccs1)NC(=O)c1ccccc1	38	0.8	-9	0.6	25	19
Cc1ccc(NC(=O)c2ccc(-n3cccn3)c([N+](=O)[O-])c2)cc1C	17	0.6	-1	0.8	43	2
N#CC1(P(=O)(c2ccccc2)c2ccccc2)CC1	-16	1	x	1.2	-1	7
CC(C)CN(C(=O)COC(=O)CCc1c[nH]c2ccccc12)C1CCS(=O)(=O)C1 (centres undefined)	16	2.2*	6	0.8	-124	3
NC(=O)CSc1nnc(Cn2c(=O)sc3ccccc32)n1-c1cccc(Cl)c1	1	0.9	5	1	8	1
Cc1ccc(C)c(N(CC(=O)NC2CCCC2)C(=O)c2cc3cc4cccc(C)c4nc3s2)c1	18	0	15	0.8	96*	10

Screens from PubChem.
